# Test results taken from PubChem BioAssay AID1952 (The Scripps Research Institute Molecular Screening Center, 2009).
# In all, about 2,400 compounds went through this assay and about 1,200 (50%) were called active. The set was probably picked from earlier hits. The list is a sample of the results. Unmarked numbers belong to inactive results. Cut-off read from the data, not from the text of the source: active = inhibition above about 24%; inactive = the rest.
# Molecular target: Neuropeptides B/W receptor type 1 (Homo sapiens) (UniProt P48145)
# Assay: blockers of human NPBW1 receptor – cell-based, fluorescence, single concentration, confirmation (AID 1952);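 note: stimulated with the GPR7 agonist NPW; 0% = agonist plus vehicle and 100% = vehicle alone without agonist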
# Conditions: GPR7-expressing cells, calcium fluorescence antagonist mode; at 4.4 µM; active compounds read high
# Neuropeptides B/W receptor type 1 (Homo sapiens), sequence (P48145 whole entry, looked up): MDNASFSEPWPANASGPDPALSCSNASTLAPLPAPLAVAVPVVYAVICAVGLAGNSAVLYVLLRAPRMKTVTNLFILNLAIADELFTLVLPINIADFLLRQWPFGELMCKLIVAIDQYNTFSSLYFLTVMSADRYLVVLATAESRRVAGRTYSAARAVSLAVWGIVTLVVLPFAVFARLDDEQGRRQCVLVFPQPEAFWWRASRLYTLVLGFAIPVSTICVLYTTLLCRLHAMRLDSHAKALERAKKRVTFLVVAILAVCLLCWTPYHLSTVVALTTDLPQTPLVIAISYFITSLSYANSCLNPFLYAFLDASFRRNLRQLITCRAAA
row,Compound,inhibition
1,COc1ccc(Br)cc1CNCCc1cccc(Cl)c1,32.7% (active)
2,CCOC(=O)C1(Cc2ccc(Cl)cc2)CCN(C(C)CCn2cccn2)CC1 (stereo not drawn),18.4%
3,CCOc1ccc(-c2cc(C)[n+](CCN(CC)CC)c(-c3ccc(OCC)cc3)c2)cc1,41.8% (active)
